CatS block: blocks human cathepsin S protease activity. P25774. recombinant cathepsin S, AMC dipeptide fluorescence, pooled mixtures. inhibition, %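 (tested at 5 µM per compound within 10-compound mixtures)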. 62,000 tested, 0.06% active. AID 501; in the data active = inhibition above about 32%, passing the limit was not always enough; inconclusive = no clear call, values can overlap the other calls
Target sequence (P25774 115-331 limits assumed): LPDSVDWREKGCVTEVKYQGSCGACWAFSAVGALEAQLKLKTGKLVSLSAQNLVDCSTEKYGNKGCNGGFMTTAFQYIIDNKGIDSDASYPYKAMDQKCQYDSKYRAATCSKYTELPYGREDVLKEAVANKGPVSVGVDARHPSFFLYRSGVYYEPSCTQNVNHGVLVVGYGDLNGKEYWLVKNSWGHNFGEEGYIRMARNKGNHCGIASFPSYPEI
CatB block: blocks human cathepsin B protease activity; P07858; purified cathepsin B, fluorogenic substrate, fluorescence; inhibition, %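 (tested at 10 µM)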; 63,000 tested, 0.1% active; AID 453; in the data active = inhibition above about 21%
CatB mixtures: human cathepsin B inhibition by mixtures | 62,000 tested, 0.06% active | Purified cathepsin B, AMC dipeptide fluorescence, compound mixtures | P07858 | AID 488 | inhibition, %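 (ten-compound pools at 5 µM per compound and 50 µM total)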; in the data active = inhibition above about 22%, passing the limit was not always enough; inconclusive = no clear call, values can overlap the other calls
CatL block: blocks human cathepsin L protease activity | purified cathepsin L, fluorogenic substrate, fluorescence | inhibition, %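 (tested at 10 µM)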 | 58,000 tested, 0.17% active | AID 460; in the data active = inhibition above about 45%
Each line names hits and unclear results; the compound was inactive in the other large screens. Sampled rows, rich in hits. Any-hit rate of the full collection: about 0.29%.

CC(Sc1ccc2nnc(-c3ccc(F)cc3)n2n1)C(=O)O (centres undefined)	CatL block 54
Cc1ccc(S(=O)(=O)n2nc(OC(=O)c3ccco3)cc2N)cc1	CatB block 76, CatB mixtures 59
O=C(Nc1ccc(Nc2ccccc2)cc1)C1CC1	CatB block 22
O=C(O)c1ccccc1C(=O)NCc1ccc(F)cc1	CatB block 21
CC1CCN(S(=O)(=O)c2ccc(Cl)cc2)CC1	none
CN(C)CCCNc1cc(Cl)c(S(=O)(=O)N2CCCCC2)cc1C(=O)O	none
CCCCCCn1c(C(C)NC(=O)c2ccco2)nc2ccccc21 (centres undefined)	none
Cn1c(=O)c(=O)n(C)c2cc(S(=O)(=O)N3CCCCCC3)ccc21	CatB mixtures 46
COc1ccc(C(=O)Nc2nncs2)cc1S(=O)(=O)N1CC(c2ccccc2)CC1=O (centres undefined)	none (no result: CatL block)
CC1CCN(Cc2ccc(NC(=O)C3CCN(c4nnc(-n5cccc5)s4)CC3)cc2)CC1	CatL block 67 (no result: CatS block)
O=C(c1ccc(N2CCOCC2)nc1)N1CCOCC1	none
Cc1ccc(S(=O)(=O)n2nc(OC(=O)c3cccs3)cc2N)cc1	CatB block 64, CatB mixtures 47
O=C(c1cncc(Br)c1)N1CCN(c2ccc(N3CCOCC3)nn2)CC1	CatB block 52
CCN(C(=O)COc1cc(=O)n(CC)c2ccccc12)c1cccc(Cl)c1	CatB block 25
CCOc1ccc(CCNS(=O)(=O)c2cnc[nH]2)cc1OCC	none
CCC1CCCCN1c1nc2c(c(=O)n(C)c(=O)n2C)n1CCSc1nc2ccccc2o1 (centres undefined)	none
Cc1cc(C)n(-c2nc3c(c(=O)n(C)c(=O)n3C)n2Cc2cccc(Br)c2)n1	none
COc1ccccc1C(=O)Oc1cc(N)n(S(=O)(=O)c2ccc(C)cc2)n1	none
O=C(C1CCN(c2nnc(-n3cccc3)s2)CC1)N1CCN(Cc2ccc3c(c2)OCO3)CC1	CatL block 53
CC(=O)NC(=O)NC1OC(=O)C(Cl)=C1Cl (centres undefined)	CatB block 21, CatB mixtures inconclusive
CCC(Sc1nc(=O)cc(N)n1-c1ccccc1)C(=O)Nc1ccc(Cl)cn1 (centres undefined)	none
CCn1c2ccccc2c2nnc(SCCCn3c(=O)[nH]c4ccccc43)nc21	none
CC1=C(C)CS(=O)N(S(=O)(=O)c2ccc(Cl)cc2)C1 (centres undefined)	CatB block 24, CatB mixtures 32 (no result: CatL block)
CC(O)c1c(OCc2ccccc2)ncnc1OCc1ccccc1 (centres undefined)	none
CCCCCOC(=O)c1ccc(NC(=O)c2ccco2)cc1	none
Nc1cc(OC(=O)c2ccco2)nn1S(=O)(=O)c1ccc(F)cc1	CatB block 61, CatB mixtures 60
COc1nnc(-c2ccc(C)c(S(=O)(=O)NCCO)c2)c2ccccc12	none
CN(C)CCNS(=O)(=O)c1ccc(Cl)cc1	none
N#Cc1c(N2CCCC2)nc(N)c2c(N)nc(N3CCCC3)cc12	CatS block 59, CatB block 45, CatB mixtures 77
COc1ccc2c(C)nc(Nc3nc(C)cc(C)n3)nc2c1	CatL block 61
Cc1cc(C)c2c(n1)sc1c(N3CCN(CCO)CC3)ncnc12	none
COc1cc(NC(=O)c2cccc3c2C(=O)N(Cc2cccnc2)C3)cc(OC)c1OC	none
Cc1nc2sccn2c1-c1nc(C2CC2)c(C(=O)c2ccc3c(c2)NC(=O)CO3)s1	none
O=C(Nc1cccc2c1CCCC2)C1CCCN(S(=O)(=O)c2cccc3nonc23)C1 (centres undefined)	none
O=c1c2ccccc2cnn1-c1nc2ccccc2s1	none
CCOC(=O)CNS(=O)(=O)c1cc(-c2n[nH]c(=O)c3ccccc23)ccc1C	CatB block 23 (no result: CatS block, CatB mixtures)
O=C(C1CCN(c2nnc(N3CCCC3=O)s2)CC1)N1CCN(Cc2ccc3c(c2)OCO3)CC1	CatL block 47
Cn1c(=O)n(C)c2cc(S(=O)(=O)N3CCOCC3)ccc21	none
CSc1nc(N2CCN(CCO)CC2)c2sc3nc(-c4ccco4)c4c(c3c2n1)CCC4	CatL block 72
CCOC(=O)N1CCC(N2C(=O)c3ccc(C(=O)NC4CCCCCC4)cc3C2=O)CC1	none (no result: CatL block)
O=C(NCCC1=CCCCC1)C1CCN(c2nnc(-n3cccc3)s2)CC1	none (no result: CatL block)
Cc1nnc(SC(=O)N2c3ccccc3Sc3ccccc32)s1	none
Cc1ccc(-c2nnc3ccc(SC(C)C(=O)O)nn23)cc1 (centres undefined)	none
CN(C)CCCN1C(=O)C(=O)/C(=C(/O)c2ccc3c(c2)OCCO3)C1c1ccccn1 (centres undefined)	none
Cc1oc(-c2ccccc2)nc1CS(=O)CC(=O)N1CCc2ccccc2C1 (centres undefined)	none (no result: CatL block)
CC(C)(C)c1cc(C(=O)NCc2ccccc2)ccn1	none

Compound activity (PubChem)
